In the library only some 19% were active in any assay of this set; here they are far more common.
TDP1 cell noCPT – qHTS for Inhibitors of human tyrosyl-DNA phosphodiesterase 1 (TDP1): qHTS in cells in absence of CPT | actives 15% (n = 420,000) | DT40 Tdp1-/- hTDP1 cells, no CPT, ATP luminescence, 48 h | AID 686978, 2013 | Potency, µM (highest dose often 46.2 µM), for inactives: at the highest dose activity change, negative = growth inhibition, actives largely listed as inhibitors; further: potency means the concentration at half of the fitted maximal effect; nearly all actives have a fitted effect of over 55% in size
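Cells were dispensed at 400 per well, compounds added by pin tool, plates incubated ≥48 hr at 37 °C, then CellTiter-Glo added for 30 min at room temperature before luminescence reading. Line: DT40 Tdp1-/- complemented with hTDP1; camptothecin omitted.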
HT1080 IDH1KD tx – toxicity to HT-1080 IDH1 knockdown cells (counter line). AID 686971. Potency, µM (top dose mostly 46.1 µM), inactives show at the top dose activity, negative = toxicity, actives largely listed as cytotoxic. actives 2% (n = 360,000). HT-1080 IDH1 knockdown viability, ATP luminescence, 48 h;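 further: potency means the concentration at half of the fitted maximal effect; 0% = DMSO wells and -100% = cell-free medium wells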
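Luminescent ATP read-out (CellTiter-Glo, 10 min at room temperature) after 48 h compound exposure at 37 °C gave viability of IDH1-knockdown HT-1080 cells. Activity was normalised to DMSO and cell-free wells, then fitted as concentration-response curves.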
ELG1 repair inh – inhibitors of ELG1-dependent DNA repair in HEK293T cells | HEK293T ELG1-luciferase reporter, luminescence, 16 h; DNA damage induced by 5-fluorouridine | Potency, µM (series often up to 46.1 µM), for the others: at the highest dose activity change, negative = inhibition, most hits filed as inhibitors | actives 2.3% (n = 330,000) | AID 504467; further: potency means the concentration at half of the fitted maximal effect; nearly all actives have a fitted effect of over 55% in size
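Cells (2,000 per well) received 5-fluorouridine plus test compound or DMSO and were incubated 16 hr at 37 °C, 5% CO2. Luciferase activity was read by luminescence 30 min after ONE-Glo addition; signal suppression marked inhibition of damage-induced ELG1 function.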
TDP1 cell CPT – growth inhibition of DT40 Tdp1-/-;hTDP1 cells with camptothecin (screen for TDP1 inhibitors); chicken DT40 Tdp1-/-;hTDP1 cells + 20 nM CPT, ATP luminescence, 48 h; Potency, µM (top dose mostly 46.2 µM), for the others: top-dose activity change, negative = growth inhibition, usual class: inhibitors; actives 12% (n = 420,000); AID 686979; further: potency means the concentration at half of the fitted maximal effect; nearly all actives have a fitted effect of over 55% in size
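Chicken DT40 Tdp1-/- cells complemented with human TDP1, 400 cells/well, exposed to compounds plus 20 nM camptothecin for at least 48 h at 37 C; viability read as ATP content by CellTiter-Glo luminescence.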
IL-1B inflam inh – blocks inflammasome-driven IL-1 beta release | THP-1 LPS/ATP IL-1B secretion, AlphaLISA, 16 h; hits give low values | activity change, % at 57.5 µM | actives 4.7% (n = 360,000) | AID 743279; in the data active means activity change below about -50%; inconclusive means mostly about -30% to -49%
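THP-1 cells pretreated 1 hr with compounds (up to 57.5 uM final), then stimulated with LPS (250 ng/mL final) plus ATP (1.25 mM final); secreted IL-1B measured by AlphaLISA after 16 hr, decreased signal indicating inhibition.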
HT1080-NT tox – kills 2HG-producing HT-1080-NT fibrosarcoma cells | HT-1080-NT fibrosarcoma viability, CellTiter-Glo ATP luminescence, 48 h | Potency, µM (series often up to 46.1 µM), without a hit: at the top dose activity, negative = less viability, hits mostly cytotoxic | actives 1.6% (n = 360,000) | AID 686970;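 further: NT is the 2HG producing partner of a matched IDH1 knockdown line; potency means the concentration at half of the fitted maximal effect; 0% = DMSO-treated cells and -100% = media-only wells without cells; nearly all actives have a fitted effect of over 55% in size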
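Read-out is CellTiter-Glo luminescence after 10 minutes at room temperature, following 48 hours' compound treatment of HT-1080-NT cells (750 cells/well, RPMI, 5% FBS, 37 degrees C).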
* = called active by the depositor; ? = inconclusive; / = not tested or not shown. Unless noted, the call rests on the fitted dose curve; in most records, active means well fitted curve in the direction sought with a large enough effect; inconclusive means small, poorly fitted or top-dose-only effect, or another doubt; inactive means no such curve, though single readings can be large; an effect the other way counts as inactive or inconclusive. Unless noted, on the % scale 0 is the no-effect control and ±100 the full control effect.

SMILES	TDP1 cell noCPT	HT1080 IDH1KD tx	ELG1 repair inh	TDP1 cell CPT	IL-1B inflam inh	HT1080-NT tox
COc1ccccc1NC(=O)c1coc(=O)c(Br)c1	2.1µM*	-16%	?	0.73µM*	?	-14%
CCOc1cc(NC(=S)NCC2CCCO2)c(OCC)cc1NC(=O)c1ccc(OC)cc1 (stereo not given)	-9%	2%	13µM*	-3%	17	1%
O=C1CCCC2=C1C(c1cccs1)n1nc(SCc3ccccc3F)nc1N2 (stereo not given)	23µM*	-17%	?	12µM*	-5	-4%
C[C@H](CO)N1C[C@H](C)[C@@H](CN(C)S(=O)(=O)c2ccccc2)Oc2ccc(NC(=O)Nc3ccccc3)cc2C1=O	?	-22%	21µM*	-91%	123	-15%
CC(C)(CNc1ccc(C(F)(F)F)cc1[N+](=O)[O-])N1CCOCC1	-3%	-7%	-5%	-12%	1	2%
CCOC(=O)c1cnc(-c2ccccc2O)nc1Cl	-16%	15%	?	9%	13	-15%
CC1(C)CC(=O)C(N=Nc2cccc(F)c2C#N)=C(O)C1	-10%	-1%	-2%	6%	3	16%
Cc1nc2cc(Oc3nc(NCCN(C)C)nc4ccsc34)ccc2s1	?	?	/	?	-29	?
Cc1cccc(NC(=S)N/N=C/C(C)c2ccccc2)c1C (stereo not given)	?	-28%	14%	-26%	-103*	-3%
COc1ccc(Nc2nc3ccc(Cl)cc3n3nnnc23)cc1OC	16µM*	/	/	?	/	/
N/C(=N\OCC(=O)Nc1ccc(F)c(Cl)c1)c1ccccc1	?	-11%	11%	23µM*	-2	-21%
CC1CCCC(C)N1C(=O)COC(=O)CNS(=O)(=O)c1ccc2ccccc2c1 (stereo not given)	5%	3%	/	-3%	16	2%
COc1ccc(NS(=O)(=O)c2ccc(C(=O)N3CCN(Cc4ccccc4)CC3)cc2)cc1	?	-11%	?	12µM*	-3	-12%
CCc1nc(Nc2ccccc2)c2oc3ccccc3c2n1	?	1%	?	?	-14	11%
CCOc1ccc(Nc2cc(C)nc3c(C)cccc23)cc1	?	?	1%	?	-63*	?
O=C(NCCC1=CCCCC1)C(=O)NCC(c1ccco1)N1CCN(c2ccccc2)CC1 (stereo not given)	9.2µM*	0%	-2%	12µM*	30	5%
CCOC(=O)c1sc(NC(=O)CN2C(=O)NC3(CCC(C)CC3)C2=O)c(C(=O)OCC)c1C (stereo not given)	-58%	4%	-6%	-56%	0	20%
O=C(Nc1csc(Cc2c(Cl)cccc2Cl)n1)NN1CCOCC1	-21%	-1%	-8%	-2%	-84*	-29%
O=C1C=C(NCc2ccc3c(c2)OCO3)CC(c2ccccc2)C1 (stereo not given)	18µM*	?	-19%	?	2	-18%
O=C(Nc1cccc(F)c1)N1CC2(CCN(C(=O)c3ccncc3)CC2)C1	-9%	/	/	?	/	/
Cc1cc2oc(=O)cc(CN(C)Cc3cccc(F)c3)c2cc1C	-7%	8%	-2%	?	5	3%
O=S(=O)(NCc1ccc(F)cc1)c1ccc(-n2cnnn2)cc1	?	-1%	23%	?	-1	-6%
O=C(Cn1nnc(-c2cc(Cl)ccc2-n2cnnn2)n1)N1CCCc2ccccc21	21µM*	-3%	?	?	-11	-2%
Cc1cc(C)c2nc(N3CCC(C(=O)NCCCN4CC(C)CC(C)C4)CC3)sc2c1 (stereo not given)	23µM*	/	?	?	-17	/
Cc1nn(-c2ccccc2)c(N)c1N=Nc1cccnc1	?	9%	?	?	0	10%
SMILES	TDP1 cell noCPT	HT1080 IDH1KD tx	ELG1 repair inh	TDP1 cell CPT	IL-1B inflam inh	HT1080-NT tox
COc1ccc(CC(=O)Nc2nc(-c3cccc([N+](=O)[O-])c3)cs2)cc1	?	-23%	?	?	-6	-14%
COc1ccc(-c2[nH]ncc2CN2CCCC(C(=O)c3cccc(OC)c3)C2)cc1 (stereo not given)	-1%	-20%	-4%	1%	-19	-23%
COCCN1C(=O)CCC1(C)C(=O)NC1CCCCC1 (stereo not given)	10%	1%	/	8%	19	?
CCOc1ccc(S(=O)(=O)Nc2ccc(C(=O)NCC(c3ccco3)N3CCCCC3)cc2)cc1 (stereo not given)	?	-8%	-4%	?	?	-11%
Cc1cc(C)cc(N(C(=O)Cc2cccs2)C(C(=O)NC2CCCC2)c2ccc(C)o2)c1 (stereo not given)	?	2%	17%	?	14	14%
COc1ccc(-c2csc(NC(CO)c3nc4ccccc4n3Cc3ccc(C)cc3)n2)cc1 (stereo not given)	?	-7%	/	26µM*	-22	?
Cc1onc(-c2ccccc2)c1C(=O)Nc1ccc(Br)cc1Cl	-2%	-7%	17%	6%	-2	-8%
O=C(Nc1ncc(Cc2ccc(F)cc2)s1)c1ccc2c(c1)CC(c1ccccc1)OC2=O (stereo not given)	23µM*	/	/	?	/	/
CO[C@@]1(NC(=O)CSC[C@@H](N)C(=O)O)C(=O)N2C(C(=O)O)=C(CSc3nnnn3C)CS[C@@H]21	-9%	/	/	-2%	/	/
C=CCN(c1ccccc1OC)S(=O)(=O)c1cccc(C(=O)NCC(c2ccc(OC)cc2)N2CCCC2)c1 (stereo not given)	7.3µM*	-13%	/	3.7µM*	?	-10%
CCn1cc(C(=O)N2CCN(c3cc(C)ccc3C)CC2)c(=O)c2cc(S(=O)(=O)N3CCCCC3)ccc21	-9%	/	/	-5%	/	/
Cc1ccc(CNC(=O)CNS(=O)(=O)c2cccs2)cc1	-12%	/	/	-3%	/	/
NC(=O)c1ccc(NC(=O)CNC(c2ccccc2)c2ccccc2)cc1	3%	0%	3%	4%	47	7%
COc1ccc2cc(C3CC(c4ccco4)=NN3S(=O)(=O)c3ccccc3)c(Cl)nc2c1 (stereo not given)	15µM*	10%	-23%	?	?	4%

High-throughput results: PubChem BioAssay, National Center for Advancing Translational Sciences (NCATS)
